The results in this text go back to the OligoGym collection.
Also: reference of the scale not given here.

One assay concerns the target RFX3. As to the kind of experiment: pooled miR-30 sensor sort-seq; sequence = guide strand. As to conditions: shRNA.
On to TACACCAAGACTAACAATCAAC, for which the sensor-assay potency score (higher = more potent) was -1.04.
Same read-out and setting: with TTGGTATAGACAGTATCGCTTC the figure was -0.105; with TAAATTTTCAACTTAAGCCCAA, 0.019; with TTGTTGTACTGGTACTTGCTGT, -0.28.
Still for that read-out and setting: under TAGAATTTGACAACAGTCGACC stands -0.732; under TTCTAGTCTCTGAACCATGTTG, -0.714; under TTGAAGATTCACAACAACGTCC, 0.274.
The same measure, in the same setting: with TAAATCACCAAACTCGCCCATG the figure was -0.686; with TTGTTGTTCGGATTGCTCCATT, -0.745.
With TTGACAACAGTCGACCTTCAGG, the sensor-assay potency score (higher = more potent) was -0.926.
The same measure, in the same setting: with AATTTGACAACAGTCGACCTTC the figure was 0.318.
The same measure, in the same setting: with TTAAGTGTTGTAAAAATCCTTC the figure was -0.411.

The next assay addresses RGS13. The assay is described as above. The settings on record: shRNA.
In the case of TAGTCTCTCTTGTCGAACTGTC, the sensor-assay potency score (higher = more potent) is -0.609.
The same measure, in the same setting: with TTCCTGATGATAGTCTCTCTTG the figure was -0.749; with TAGGTTTCACATGCCATCCAGA, -0.935; with ATGATAGTCTCTCTTGTCGAAC, -1.51.
On the same count and under the same terms, under TTGAATATTCTCGTCACTGTGC stands 0.436; under TAGAAATTCTGCTCCACCGTGA, 0.617; under TTAATTGAACTACATAGGCTTG, -0.858.
TTAAATTTTCAAAAGACTGGGC: the sensor-assay potency score (higher = more potent) was -0.0917.
Same read-out and setting: with TCTGACTTTAGAAATCTGGGGT the figure was 0.865; with TTAATGAACATAATAGTAGGAA, 0.19.
Same read-out and setting: with ATAGTCTCTCTTGTCGAACTGT the figure was -0.257; with TTTTGGTACATTTCTGACTTTA, -0.566.

The next assay addresses RGS6. The assay is described as above. The settings on record: shRNA.
For TCTGTCTTGTCTTTTTTCCGGT, the sensor-assay potency score (higher = more potent) stood at 0.0231.
Still for that read-out and setting: under TTCTGCTTCATAATCTGCCAGT stands -0.422.
Same read-out and setting: under TAATCTGCCAGTTCCAGCCTTG stands -0.407; under TTGGCTGAGTACATGCACCGGG, 0.473.
The same measure, in the same setting: under TAATCTCAAGTGATAGTCGTGA stands 0.294; under TAAACTTTCAGCCACTTTGGAC, -0.804; under TTTCAAACAATGTCTGTCGATC, -0.513.
With TTTTCAAACAATGTCTGTCGAT, the sensor-assay potency score (higher = more potent) is -0.396.
The same measure, in the same setting: under TCAAACGTCGACATTTTCGGAT stands -0.513; under TTTGACACACACACACAGGGAA, 0.653; under TTATTTTGCATTGTCCTCTTAC, -0.243.
The sequence TTGTCATCTTGCATCTTTGTAA displayed a sensor-assay potency score (higher = more potent) of -0.676.
